The nature of assay [1]: yeast TOR pathway RPL19A-GFP modulators, primary screen, cell-based, S. cerevisiae, multiplex flow cytometry (AID 1862; in the data active means percent of DMSO control GFP below about 86%;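 further: lower values mimic rapamycin by blocking the RPL19A rise seen in DMSO cells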). Particulars: S. cerevisiae RPL19A-GFP strain, flow cytometry fluorescence, 3 h; at 10 µM; stronger effect = lower value. In general terms: In flow cytometry, cells or beads pass a laser one at a time.
A short description of assay [2]: modulators of MEP2-GFP levels in yeast, primary screen, S. cerevisiae, multiplex flow cytometry (AID 1867;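 active means GFP response, as percent of the DMSO control, above the screen-wide mean plus 3 SD, about 139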;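 further: median GFP channel fluorescence of barcode-gated MEP2-GFP cells measured by flow cytometry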). Particulars: S. cerevisiae MEP2-GFP strain, 3 h, at 10 µM, stronger effect = higher value, 100% means same as DMSO wells.
Assay [3] is described as follows: modulators of CIT2-GFP expression in yeast, primary screen, S. cerevisiae, GFP fusion, multiplex flow cytometry (AID 1870;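 active means percent response above a set limit, the screen-wide mean plus 3 SD, cut at about 130% in these data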;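 further: barcoded CIT2-GFP strain pooled with four other GFP strains with rapamycin as positive control; median GFP fluorescence per well over plate mean of DMSO wells so 100% = DMSO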). The note with it: 3 h, at 10 µM, stronger effect = higher value.
Assay [4] in a line: modulators of LAP4-GFP expression in yeast, primary screen, S. cerevisiae, multiplex flow cytometry (AID 1873;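 active means GFP signal, as percent of the solvent control, above the screen mean plus 3 SD, about 149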). Particulars: 3 h, at 10 µM, stronger effect = higher value.
Assay [5] can be described thus: modulators of AGP1-GFP expression in yeast TOR pathway, primary screen, cell-based, multiplex flow cytometry, S. cerevisiae (AID 1887;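 active means GFP signal above the screen-wide mean plus 3 SD, that is over about 124.5% of the solvent control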;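 further: AGP1-GFP fusion strain of S. cerevisiae within a five-strain barcoded multiplex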). The note with it: 3 h, at 10 µM, stronger effect = higher value.
Assay [6] in a line: inhibitors of CD8+ T cell-vesicle binding, pilot screen, LFA-1/ICAM-1 modulator project, MLPCN validation set, flow cytometry (AID 2523;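 active means response below a set limit, under 55% cells CD8-positive and vesicle-bound, and CD8 cells' 90th-percentile brightness under 279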;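 on vesicle binding response: mean PE anti-B7-1 fluorescence of CD8+ cells relative to row control; 100% = QL9-loaded vesicles with DMSO vehicle in the same plate row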). Particulars: 2C mouse CD8+ T cells, at 7 µM, stronger effect = lower value; double positive events: measured here: CD8+/vesicle+ event percentage.
For assay [7], the target named is Integrin beta-1 (Homo sapiens) + Integrin alpha-4 (Homo sapiens) (UniProt P13612+P05556). The experiment in a line: inhibition of HUTS-21 binding to VLA-4, pilot screen, VLA-4 allosteric modulator project, U937 cells, HUTS-21 mAb, flow cytometry, validation set (AID 2674;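 active means inhibition above 50%, about 3 SD of the validation set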;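 further: antibody binding induced by the VLA-4 ligand LDV present at three times its Kd; 0% = LDV ligand with antibody and no compound and 100% = antibody without LDV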). Particulars: HUTS-21 LIBS mAb binding, at 6.7 µM, stronger effect = higher value, binding induced by LDV ligand.

Assay [8] in a line: superoxide lowering in aged yeast cells, pilot screen, validation compound set (AID 2706;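 active means superoxide response below 65% of plate, a cut near 3 SD across the whole screen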;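 further: yeast exposed to compound for one week at 30 degrees C before staining; 100% = mean of all compound wells on the same plate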). The note with it: S. cerevisiae aging, superoxide DHE fluorescence; at 10 µM, stronger effect = lower value.
The target of assay [9] is Beta-adrenergic receptor kinase 1 (Homo sapiens) (UniProt P25098). Nature of the assay: GRK2 binders displacing RNA aptamer, biochemical, validation, human GRK2, bead flow cytometry (AID 488806;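 active means aptamer binding inhibition above 30%, about 3 SD of noise from non-fluorescent compounds; inactive means inhibition at or below 30%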). Particulars: bead-bound GRK2, FAM-aptamer displacement, at 10 µM, stronger effect = higher value.
For assay [10], the target named is AP-2 complex subunit beta (Homo sapiens) (UniProt P63010). Nature of the assay: inhibitors of arrestin peptide binding to AP2, pilot screen, biochemical, validation set, GST-AP2 beads, flow cytometry (AID 504541).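 Further: AP2 carries R879A mutation and is captured from E. coli lysate; bead-bound FITC arrestin peptide fluorescence measuring arrestin peptide binding to AP2; 0% = DMSO wells and 100% = excess unlabeled arrestin peptide control.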 The note with it: FITC arrestin peptide, at 10 µM, stronger effect = higher value, AP2 beta2 appendage fragment, R879A mutant.
Assay [11] can be described thus: yeast V-ATPase proton transport modulators, S. cerevisiae, pHLuorin, HTS validation (AID 504600; in the data active means response above about 15%;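 further: plate controls were DMSO for no effect and reference compound for full effect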). Particulars: S. cerevisiae pHLuorin cytosolic pH, at 10 µM, stronger effect = higher value.
Assay [12] concerns anti-desmoglein-3 scFv antibody binding to human DSG3. Nature of the assay: inhibitors of anti-DSG3 scFv binding to DSG3, pilot screen, biochemical, validation compound set, bead-based, flow cytometry (AID 588368;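 active means binding below the plate cutoff, the plate median minus 3 SD, with a reading above zero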;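 further: signal is the median channel fluorescence of bead-bound GFP antibody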). The note with it: Protein G beads, DSG3-Fc, scFv-GFP binding, at 10 µM, stronger effect = lower value.
Assay [13] in a line: inhibitors of fungal efflux pumps CDR1, CDR2, MDR1, pilot screen, validation compound set, multiplex, phenotypic (AID 588506;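 active means efflux inhibition above 0.42, the validation set average plus 4 SD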;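 further: Nile Red retained in cells so higher fluorescence means more efflux inhibition; 0 = negative control wells and 1 = enniatin B 25 µM full block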). The note with it: S. cerevisiae pump-expressing triplex, Nile Red efflux flow cytometry; at 10 µM; stronger effect = higher value; the pumps come from Candida albicans.
The target in assay [14] is ATP-binding cassette sub-family B member 6 (Homo sapiens) (UniProt Q9NP58). The experiment in a line: ABCB6 transporter inhibitors, pilot screen, K562-ABCB6 cells, flow cytometry, validation set (AID 588550;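 active means inhibition above the screen-wide mean plus 3 SD, about 51%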;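 further: 0% = DMSO wells and 100% = benzethonium chloride 70 µM positive control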). The note with it: K562-ABCB6 porphyrin accumulation, 1 h, at 10 µM, stronger effect = higher value.
A short description of assay [15]: promoters of myeloid differentiation in arrested cells, primary screen, cell-based, GFP/MAC1 double positive, flow cytometry, validation set (AID 588685;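 active means differentiation response of at least 50%, scaled between solvent and reference control, from cells with both markers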;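 further: compound exposure lasts four days before antibody staining and flow analysis; 0% = DMSO wells and 100% = 5 µM fulvestrant positive control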). The note with it: ER-HoxA9 marrow cells, stronger effect = higher value, normalized: vehicle 0, fulvestrant 100.
The target in assay [16] is Beta-2 adrenergic receptor (Homo sapiens) (UniProt P07550). Nature of the assay: beta2AR agonists driving receptor internalization, pilot screen, cell-based, FAP fluorogen, flow cytometry, validation set (AID 504459;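 active means percent response above 42, roughly 3 SD of non-fluorescent test compounds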;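 further: agonist-driven loss of surface beta2AR via internalization measured by FAP dye flow cytometry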). Particulars: Am2.2-beta2AR cells, FAP surface receptor flow cytometry; at 10 µM; stronger effect = higher value.

The results in this text go back to PubChem BioAssay.

As usually defined, the inhibition is the relative decrease from the control value, in per cent.

Records with an inconclusive call do not appear. Calls of active or inactive are those of the source.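 How the source made its calls, unless noted: active means inhibition above 54%, about 3 SD of non-fluorescent compounds; inactive means the rest.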

Sequence of Beta-adrenergic receptor kinase 1 (Homo sapiens) (P25098 whole entry, looked up): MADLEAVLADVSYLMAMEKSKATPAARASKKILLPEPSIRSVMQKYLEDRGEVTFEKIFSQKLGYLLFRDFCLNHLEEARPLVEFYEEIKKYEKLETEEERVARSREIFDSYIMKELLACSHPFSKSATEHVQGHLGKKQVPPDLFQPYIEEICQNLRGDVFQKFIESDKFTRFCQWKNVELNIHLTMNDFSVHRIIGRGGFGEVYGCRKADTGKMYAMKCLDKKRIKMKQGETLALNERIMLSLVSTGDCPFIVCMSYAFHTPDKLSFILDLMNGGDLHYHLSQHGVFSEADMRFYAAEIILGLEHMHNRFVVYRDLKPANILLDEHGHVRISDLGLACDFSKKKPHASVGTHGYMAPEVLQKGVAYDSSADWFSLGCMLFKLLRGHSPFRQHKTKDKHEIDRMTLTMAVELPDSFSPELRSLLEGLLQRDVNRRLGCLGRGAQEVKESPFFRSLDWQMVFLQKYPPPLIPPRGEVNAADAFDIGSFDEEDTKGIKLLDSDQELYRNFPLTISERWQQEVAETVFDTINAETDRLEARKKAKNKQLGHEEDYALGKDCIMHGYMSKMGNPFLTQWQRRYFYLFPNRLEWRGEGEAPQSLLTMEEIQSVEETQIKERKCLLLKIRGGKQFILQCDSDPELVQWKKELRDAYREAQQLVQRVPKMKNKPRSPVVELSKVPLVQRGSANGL
Sequence of AP-2 complex subunit beta (Homo sapiens) (P63010 whole entry, looked up, the tested form may be a part, one chain of several): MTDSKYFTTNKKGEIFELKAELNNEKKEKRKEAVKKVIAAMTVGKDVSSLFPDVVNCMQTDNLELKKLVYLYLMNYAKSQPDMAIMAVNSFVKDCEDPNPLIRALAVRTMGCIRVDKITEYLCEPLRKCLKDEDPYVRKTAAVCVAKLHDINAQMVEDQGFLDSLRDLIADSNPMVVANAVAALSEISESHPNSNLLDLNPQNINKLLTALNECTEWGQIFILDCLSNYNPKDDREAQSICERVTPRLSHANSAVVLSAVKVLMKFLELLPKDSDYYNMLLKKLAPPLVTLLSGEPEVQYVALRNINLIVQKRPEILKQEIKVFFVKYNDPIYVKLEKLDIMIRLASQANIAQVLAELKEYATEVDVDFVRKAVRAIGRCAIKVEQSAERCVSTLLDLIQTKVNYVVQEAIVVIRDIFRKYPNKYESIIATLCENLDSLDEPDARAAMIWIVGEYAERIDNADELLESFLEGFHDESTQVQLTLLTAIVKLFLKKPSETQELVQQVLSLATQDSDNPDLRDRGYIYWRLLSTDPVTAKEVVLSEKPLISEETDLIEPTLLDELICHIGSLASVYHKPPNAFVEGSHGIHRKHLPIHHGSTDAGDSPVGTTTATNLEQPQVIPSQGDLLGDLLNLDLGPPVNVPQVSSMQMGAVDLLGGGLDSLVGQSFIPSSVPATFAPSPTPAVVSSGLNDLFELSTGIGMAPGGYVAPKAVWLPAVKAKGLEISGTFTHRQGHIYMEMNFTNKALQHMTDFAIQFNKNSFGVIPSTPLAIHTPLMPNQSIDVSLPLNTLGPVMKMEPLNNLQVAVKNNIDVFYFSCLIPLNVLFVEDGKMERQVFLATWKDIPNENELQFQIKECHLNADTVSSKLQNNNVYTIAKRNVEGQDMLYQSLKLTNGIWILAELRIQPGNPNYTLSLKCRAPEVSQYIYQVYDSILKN
Sequence of ATP-binding cassette sub-family B member 6 (Homo sapiens) (Q9NP58 whole entry, looked up): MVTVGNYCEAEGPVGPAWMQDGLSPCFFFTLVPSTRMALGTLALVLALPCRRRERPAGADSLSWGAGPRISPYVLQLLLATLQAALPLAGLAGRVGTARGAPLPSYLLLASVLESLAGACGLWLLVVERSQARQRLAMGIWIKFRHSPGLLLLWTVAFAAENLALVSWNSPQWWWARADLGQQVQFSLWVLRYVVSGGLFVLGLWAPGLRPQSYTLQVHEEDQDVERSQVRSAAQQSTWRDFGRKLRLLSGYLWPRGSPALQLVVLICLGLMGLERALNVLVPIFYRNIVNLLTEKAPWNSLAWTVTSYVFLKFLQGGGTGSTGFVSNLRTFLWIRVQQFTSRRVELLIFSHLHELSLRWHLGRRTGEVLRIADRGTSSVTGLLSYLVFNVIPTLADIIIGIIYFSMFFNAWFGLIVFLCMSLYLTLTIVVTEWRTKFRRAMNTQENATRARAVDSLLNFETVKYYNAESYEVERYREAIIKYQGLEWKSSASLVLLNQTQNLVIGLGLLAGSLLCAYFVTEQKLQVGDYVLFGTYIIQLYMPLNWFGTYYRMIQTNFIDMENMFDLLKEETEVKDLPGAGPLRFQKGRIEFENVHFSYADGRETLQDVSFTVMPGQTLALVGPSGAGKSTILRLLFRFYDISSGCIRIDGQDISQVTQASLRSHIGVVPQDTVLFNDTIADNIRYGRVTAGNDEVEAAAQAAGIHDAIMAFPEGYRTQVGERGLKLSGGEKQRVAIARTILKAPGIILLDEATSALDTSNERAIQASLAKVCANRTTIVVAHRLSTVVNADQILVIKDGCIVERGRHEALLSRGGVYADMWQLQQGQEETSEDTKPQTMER
Sequence of Integrin beta-1 (Homo sapiens) + Integrin alpha-4 (Homo sapiens) (P05556 whole entry, looked up): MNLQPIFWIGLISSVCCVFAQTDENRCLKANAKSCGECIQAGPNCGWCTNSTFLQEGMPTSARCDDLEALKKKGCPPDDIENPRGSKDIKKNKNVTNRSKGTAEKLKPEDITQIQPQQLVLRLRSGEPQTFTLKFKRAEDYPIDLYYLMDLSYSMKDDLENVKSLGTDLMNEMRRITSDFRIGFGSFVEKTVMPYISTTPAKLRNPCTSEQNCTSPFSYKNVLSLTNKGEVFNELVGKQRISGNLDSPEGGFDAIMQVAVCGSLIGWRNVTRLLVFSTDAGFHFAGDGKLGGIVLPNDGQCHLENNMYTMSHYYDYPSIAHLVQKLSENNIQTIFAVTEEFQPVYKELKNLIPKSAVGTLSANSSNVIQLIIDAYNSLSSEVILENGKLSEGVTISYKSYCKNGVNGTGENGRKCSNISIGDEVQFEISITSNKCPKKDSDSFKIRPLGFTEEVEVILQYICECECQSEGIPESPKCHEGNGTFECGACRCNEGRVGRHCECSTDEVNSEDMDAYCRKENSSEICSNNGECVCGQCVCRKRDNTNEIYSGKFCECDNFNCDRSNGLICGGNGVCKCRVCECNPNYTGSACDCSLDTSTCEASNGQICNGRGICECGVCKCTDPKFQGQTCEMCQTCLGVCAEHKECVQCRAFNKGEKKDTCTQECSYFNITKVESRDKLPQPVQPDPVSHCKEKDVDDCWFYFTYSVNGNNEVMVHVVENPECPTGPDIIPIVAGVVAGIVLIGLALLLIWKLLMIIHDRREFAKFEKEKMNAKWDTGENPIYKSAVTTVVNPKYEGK
Sequence of Integrin beta-1 (Homo sapiens) + Integrin alpha-4 (Homo sapiens) (P13612 whole entry, looked up): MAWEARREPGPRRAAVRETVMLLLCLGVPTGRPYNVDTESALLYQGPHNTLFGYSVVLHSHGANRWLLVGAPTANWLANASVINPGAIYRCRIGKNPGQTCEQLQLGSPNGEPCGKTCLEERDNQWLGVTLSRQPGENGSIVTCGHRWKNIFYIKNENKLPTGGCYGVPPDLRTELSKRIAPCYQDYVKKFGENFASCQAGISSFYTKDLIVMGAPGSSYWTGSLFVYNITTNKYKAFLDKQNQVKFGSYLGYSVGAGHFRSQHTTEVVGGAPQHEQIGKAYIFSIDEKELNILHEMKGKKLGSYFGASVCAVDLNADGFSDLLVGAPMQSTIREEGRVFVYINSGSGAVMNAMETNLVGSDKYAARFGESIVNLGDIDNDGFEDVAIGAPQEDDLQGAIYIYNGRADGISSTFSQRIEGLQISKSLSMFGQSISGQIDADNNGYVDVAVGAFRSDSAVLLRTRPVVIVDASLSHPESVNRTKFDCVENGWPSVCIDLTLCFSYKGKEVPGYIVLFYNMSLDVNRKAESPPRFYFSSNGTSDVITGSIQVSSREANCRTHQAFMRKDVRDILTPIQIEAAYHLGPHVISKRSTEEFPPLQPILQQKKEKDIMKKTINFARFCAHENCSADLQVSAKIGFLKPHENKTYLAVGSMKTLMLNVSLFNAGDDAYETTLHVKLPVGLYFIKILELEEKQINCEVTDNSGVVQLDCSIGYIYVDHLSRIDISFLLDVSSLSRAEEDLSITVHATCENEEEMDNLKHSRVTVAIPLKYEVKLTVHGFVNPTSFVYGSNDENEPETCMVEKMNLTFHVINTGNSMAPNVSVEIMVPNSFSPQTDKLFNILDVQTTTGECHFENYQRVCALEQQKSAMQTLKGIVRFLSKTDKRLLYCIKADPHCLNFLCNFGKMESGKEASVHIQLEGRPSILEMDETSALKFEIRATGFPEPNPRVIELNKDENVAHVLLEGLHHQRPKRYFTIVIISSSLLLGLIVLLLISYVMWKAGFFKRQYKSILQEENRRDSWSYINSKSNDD
Sequence of Beta-2 adrenergic receptor (Homo sapiens) (P07550 whole entry, looked up): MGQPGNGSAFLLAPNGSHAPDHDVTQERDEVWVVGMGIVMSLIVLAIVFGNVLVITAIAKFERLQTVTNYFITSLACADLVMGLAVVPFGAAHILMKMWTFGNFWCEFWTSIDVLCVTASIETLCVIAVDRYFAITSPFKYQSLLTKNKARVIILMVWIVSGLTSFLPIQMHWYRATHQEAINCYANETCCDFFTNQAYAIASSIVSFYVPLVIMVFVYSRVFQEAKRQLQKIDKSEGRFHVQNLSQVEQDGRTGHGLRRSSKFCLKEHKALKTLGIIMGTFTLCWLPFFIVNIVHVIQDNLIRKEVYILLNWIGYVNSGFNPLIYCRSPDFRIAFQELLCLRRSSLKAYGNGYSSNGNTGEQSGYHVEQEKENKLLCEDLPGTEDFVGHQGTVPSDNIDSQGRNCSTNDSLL

As to `C=CCc1ccccc1OCC(O)CNC(C)C` (centres undefined), the percent of DMSO control GFP in assay [1] was 103% (inactive). Moreover, the GFP response vs DMSO in [2] was 107% (inactive); in assay [4], 108% (inactive). Further, the percent response of DMSO control in assay [3] was 104% (inactive). For the same compound, the GFP response, % of DMSO in assay [5] was 118% (inactive). In [6], this compound came in with a double positive events of 61.2%. The vesicle binding response in assay [6] is 209% (inactive). In addition, the inhibition in assay [7] was -11.3% (inactive); in assay [10], -4.94% (inactive); in assay [14], -2% (inactive). Moreover, in [8], the superoxide response (% of plate) is 96.7% (inactive). In addition, in assay [9], the aptamer binding inhibition is -32% (inactive). In addition, the response in assay [11] was 0.57% (inactive). The binding (% of control) in assay [12] was 107% (inactive). Also, the efflux inhibition (fraction of control) in assay [13] is 0.12 (inactive). For the same compound, the differentiation response in [15] was -11.9% (inactive).

Regarding `CC(C)Cn1c(=S)[nH]c2cc(C(=O)O)ccc2c1=O`, the percent of DMSO control GFP in assay [1] is 105% (inactive). Besides, the values for the GFP response vs DMSO in [2] and in assay [4] were 97.9% (inactive) and 84.3% (inactive), respectively. For the same compound, the percent response of DMSO control in assay [3] is 108% (inactive). For the same compound, the GFP response, % of DMSO in [5] is 98.5% (inactive). The compound also registered a double positive events in [6] of 61%. Also, in assay [6], the vesicle binding response was 197% (inactive). The inhibition was -1.17% (inactive) in assay [7], -1.44% (inactive) in assay [10] and 2% (inactive) in [14]. Moreover, the superoxide response (% of plate) in assay [8] was 106% (inactive). In assay [9], the aptamer binding inhibition was 4% (inactive). In assay [11], the response is -0.3% (inactive). Besides, the binding (% of control) in [12] was 96.7% (inactive). For the same compound, the efflux inhibition (fraction of control) in [13] was -0.01 (inactive). Besides, the differentiation response in assay [15] was -26% (inactive).

As for `CCOc1ccc(CCn2c(-c3ccco3)nc3ccccc3c2=O)cc1OCC`, in [1], the percent of DMSO control GFP was 100% (inactive). Also, the GFP response vs DMSO is 106% (inactive) in [2] and 92.7% (inactive) in assay [4]. The percent response of DMSO control in [3] was 94.2% (inactive). The GFP response, % of DMSO in [5] was 92.6% (inactive). Besides, the double positive events in [6] was 62.6%. Besides, the vesicle binding response in assay [6] is 258% (inactive). Also, the inhibition in assay [7] was -18.1% (inactive); in [10], 3.57% (inactive); in assay [14] it was 20% (inactive). The aptamer binding inhibition in [9] is 1% (inactive). The values for the response in assay [16] and in assay [11] were 2.8% (inactive) and -0.47% (inactive), respectively. In addition, the binding (% of control) in [12] was 91.2% (inactive). Moreover, in assay [13], the efflux inhibition (fraction of control) was 0.27 (inactive). Further, the differentiation response in [15] was 0.24% (inactive).

Take `Cc1ncc([N+](=O)[O-])n1CC(C)O` (centres undefined): the percent of DMSO control GFP in [1] is 101% (inactive). Besides, the GFP response vs DMSO was 103% (inactive) in assay [2] and 99.4% (inactive) in assay [4]. In [3], the percent response of DMSO control was 103% (inactive). For the same compound, the GFP response, % of DMSO in assay [5] was 97.3% (inactive). This compound returned a double positive events in assay [6] of 52.2%. For the same compound, the vesicle binding response in assay [6] is 149% (inactive). In addition, the inhibition in assay [7] is 8.15% (inactive); in [10] it was -6.78% (inactive); in assay [14], 8% (inactive). Besides, the superoxide response (% of plate) in assay [8] is 100% (inactive). Further, in assay [9], the aptamer binding inhibition was 9% (inactive). Further, in assay [11], the response was -2.48% (inactive). Besides, in [12], the binding (% of control) was 100% (inactive). Besides, the efflux inhibition (fraction of control) in assay [13] is 0.14 (inactive). Further, in assay [15], the differentiation response is -9.89% (inactive).

For `COc1ccc(CCN(C)CCCC(C#N)(c2ccc(OC)c(OC)c2)C(C)C)cc1OC` (centres undefined), the percent of DMSO control GFP in assay [1] is 105% (inactive). Moreover, the figures for the GFP response vs DMSO in [2] and in [4] were 104% (inactive) and 95.4% (inactive), respectively. Further, the percent response of DMSO control in [3] is 98.8% (inactive). In assay [5], the GFP response, % of DMSO was 99.7% (inactive). Moreover, the double positive events in [6] is 63.8%. In assay [6], the vesicle binding response is 183% (inactive). The inhibition in assay [7] was 2.56% (inactive); in assay [10], 53.9% (inactive); in assay [14], 2% (inactive). Besides, the superoxide response (% of plate) in [8] was 101% (inactive). For the same compound, the aptamer binding inhibition in assay [9] is -1% (inactive). The response in assay [11] is 1.25% (inactive). In [12], the binding (% of control) is 102% (inactive). Besides, the differentiation response in [15] is 24% (inactive).
